Compound activity deposited in PubChem by National Center for Advancing Translational Sciences (NCATS).
The list is not random: actives were taken first. Their share in the collection is about 1.9%.
ERK EGF block: EGF-driven ERK pathway inhibition. AID 1454. actives 0.41% (n = 130,000). Potency, µM (top dose mostly 11.5 µM), without a hit: at the top dose activity change, negative = inhibition, hits mostly inhibitors. HEK293-V1b, EGF-stimulated phospho-ERK AlphaScreen;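 note: plate controls were stimulated vehicle wells for no effect and unstimulated vehicle basal for full effect; nearly all actives have a fitted effect of over 55% in size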
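After overnight plating in 1% FBS, HEK293-V1b cells received test compound for half an hour, then a 5 min pulse of EGF (25 nM); ERK phosphorylation in lysates was read by bead-based AlphaScreen.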
HTT aggregate: reduces HttQ103-GFP aggregates in PC12 cells | Potency, µM (top dose mostly 46.1 µM), for inactives: at the top dose activity change, negative = inhibition, hits mostly inhibitors | actives 1.1% (n = 220,000) | PC12 HttQ103-GFP aggregates, Acumen cytometry, 40 h; note: % is set by controls: 0 for no effect and ±100 for the full control effect; nearly all actives have a fitted effect of over 60% in size
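Inducible Q103 Huntingtin exon 1–GFP PC12 line, 1500 cells/well in phenol red free DMEM with 5% equine and 5% calf serum. Tebufenozide 100 nM induced expression; compounds titrated; aggregates quantified by cytometry.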
HTT ATP protect: Huntington cell model cytoprotection by ATP luminescence; PC12 HTT-Q103 induced, cytoprotection, ATP luminescence, 40 h; AID 1471; actives 0.14% (n = 230,000); Potency, µM (series often up to 56.4 µM), for inactives: cytoprotection (ATP increase), most hits filed as activators; note: % of control where 0% means no effect; nearly all actives have a fitted effect of over 45% in size
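PC12 cells with ecdysone-inducible HTT exon 1 Q103-GFP, induced with 100 nM tebufenozide and co-treated with library compounds in a dose series (1536-well, 1500 cells/well). Cytoprotection read as ATP content by ATPlite luminescence.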
IMPase Li inh: cell-permeable IMPase inhibitors with lithium potentiation; actives 0.35% (n = 210,000); Potency, µM (top dose mostly 59.4 µM), without a hit: at the highest dose activity, negative = IMPase inhibition, hits mostly inhibitors; CHO-M1 cells, IP1 TR-FRET (IP-One), carbachol + lithium;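 note: IP1 builds up when IMPase is blocked and the TR-FRET signal falls; plate controls were basal vehicle for no effect and high inhibitor control for full effect; nearly all actives have a fitted effect of over 50% in size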
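Readout is a homogeneous TR-FRET IP1 immunoassay (Ex 320, Em 665 and 620), where raised cytosolic IP1 lowers signal. Cells were CHO-M1 treated 30 min at 37C with test compounds plus a little lithium; AC50 values came from Hill-equation fitting.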
NPSR antag: antagonists of human neuropeptide S receptor cAMP signaling. CHO-NPSR cells, cAMP TR-FRET, antagonist mode. Q6W5P4. Potency, µM (doses to about 38.3 µM), for inactives: top-dose activity change, negative = inhibition, most hits filed as inhibitors. actives 1% (n = 220,000); note: % is set by controls: 0 for no effect and ±100 for the full control effect; nearly all actives have a fitted effect of over 50% in size
Target sequence (Q6W5P4 whole entry, looked up): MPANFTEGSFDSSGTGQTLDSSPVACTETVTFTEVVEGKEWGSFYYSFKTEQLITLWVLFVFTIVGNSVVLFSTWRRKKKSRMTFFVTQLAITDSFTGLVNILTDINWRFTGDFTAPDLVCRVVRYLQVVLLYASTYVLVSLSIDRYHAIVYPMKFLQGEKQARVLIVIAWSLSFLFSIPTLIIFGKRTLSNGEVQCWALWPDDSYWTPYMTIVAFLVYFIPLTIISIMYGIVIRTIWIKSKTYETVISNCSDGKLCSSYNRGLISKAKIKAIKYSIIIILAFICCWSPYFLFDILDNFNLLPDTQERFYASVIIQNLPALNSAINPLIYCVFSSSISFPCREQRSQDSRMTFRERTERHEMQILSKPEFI
* marks the source's active call; other numbers are inactive results; ? = inconclusive; . = not tested or not shown; ! = not active in a repeat; [ ] = dose if it differs, or a comment. Calls come from the whole dose curve; as a rule, active = well fitted curve in the direction sought with a large enough effect; inconclusive = small, poorly fitted or top-dose-only effect, or another doubt; inactive = no such curve, though single readings can be large; an effect the other way counts as inactive or inconclusive. Potency is the fitted concentration of half-maximal effect.

SMILES	ERK EGF block	HTT aggregate	HTT ATP protect	IMPase Li inh	NPSR antag
COc1ccc(S(=O)(=O)Nc2ccccc2OC)cc1C	.	-16.1%	-4.2%[0.074 µM]	15.9%[38.3 µM]	-7.7%[46.1 µM]
O=c1c(CCc2ccccc2)nc2cnc(N3CCOCC3)nc2n1CCc1ccccc1	.	.	-9.6%	1.3%	.
C[N+](C)(C)[C@@H](C1=CCCC1=O)c1ccccc1	.	.	15.1%[10 µM]	.	.
O=C(O)CCSc1ccc2ccccc2n1	.	9.1%	-14.5%	14.1µM*	?
O=C1c2ccccc2C(=O)C12OC2c1ccc(Cl)cc1 (centres undefined)	-7.7%	31.6µM*	0.3%[10 µM]	7.4%	?
N#Cc1cccc(-c2nc3cnc(N4CCOCC4)nc3n(C[C@H]3CCCO3)c2=O)c1	.	.	13.1%	5.6%	.
COC(=O)c1ccc2nc(Nc3nc4c(F)cc(F)cc4s3)sc2c1	2.1%	6.31µM*	.	-3.5%	-27.3%
Cc1ccc(C)c(OCCCCn2cnc3ccccc3c2=O)c1	.	-2.1%	-12.6%	.	?
Cc1ccc(N2CN=c3s/c(=C\c4cccnc4)c(=O)n3C2)cc1	.	10µM*	-6.6%	-11.2%[38.3 µM]	-0.1%[46.1 µM]
CCSc1ccccc1C(=O)N1CCN(c2ccc([N+](=O)[O-])cc2)CC1	1.5%	12.6%[9.22 µM]	8.0%[10 µM]	15.8%	-29.9%
CC(C)C(=O)N1CCN(c2ccc(NC(=O)COc3ccccc3[N+](=O)[O-])cc2)CC1	31.6µM*	-14.1%[9.22 µM]	-167.9%	23.0%	-15.6%
O=C(NCCCc1ccccc1)c1ccccc1O	.	10µM*	-12.4%[10 µM]	1.4%[38.3 µM]	?
O=C(Nc1ccc(F)cc1)Nc1nnc(-c2ccncc2)s1	.	11.2µM*	-16.3%	-0.8%[38.3 µM]	-20.3%[46.1 µM]
COc1ccc(C(=O)OC2CC3CC[C@H](C2)N3C(C)=O)cc1OC (some centres undefined)	-12.1%	.	-0.7%	8.9%	.
Cc1csc(N/N=C/c2ccc(O)c([N+](=O)[O-])c2)n1	.	.	3.0%[10 µM]	30.6%[38.3 µM]	10µM*
O=C(N/N=C/c1cc([N+](=O)[O-])ccc1O)c1ccc2c(c1)OCCO2	2.5%	14.1µM*	24.6%[10 µM]	0.7%	-11.4%
CC(=O)OCC1OC(C#Cc2ccc(Br)cc2)C=CC1OC(C)=O (centres undefined)	.	.	7.4%[10 µM]	.	.
C=C1C(=O)C=C2CN(C(=O)c3ccccc3)[C@@](Cc3ccc(F)cc3)(C(=O)OC)[C@@H]12	22.4µM*	5.01µM*	-111.4%	25.8%	1.58µM*
CCN(CC)c1ccc(/C=C2/SC(=O)N(C(C)C)C2=O)o1	28.2µM*	?	.	11.3%	-43.2%
CCSc1ccc(C(=O)NCC(=O)O)cc1	4.0%[57.5 µM]	23.3%[9.22 µM]	26.3%[10 µM]	.	-17.4%
O=C(Nc1ccc2c(c1)OCCO2)c1cc(-c2ccccn2)nc2ccc(Br)cc12	-3.5%	2.4%[9.22 µM]	-24.5%[10 µM]	12.6µM*	-28.2%
O=C(OCC1OC(OC(=O)c2cc(O)c(O)c(OC(=O)c3cc(O)c(O)c(O)c3)c2)[C@@H](OC(=O)c2cc(O)c(O)c(OC(=O)c3cc(O)c(O)c(O)c3)c2)C(OC(=O)c2cc(O)c(O)c(OC(=O)c3cc(O)c(O)c(O)c3)c2)C1OC(=O)c1cc(O)c(O)c(OC(=O)c2cc(O)c(O)c(O)c2)c1)c1cc(O)c(O)c(OC(=O)c2cc(O)c(O)c(O)c2)c1 (some centres undefined)	7.94µM*	11.3%	-69.2%	?	.
CCN(CC)c1ccc(/C=N/N2CCN(Cc3ccccc3Cl)CC2)c(O)c1	15.8µM*	-6.6%[9.22 µM]	-1.7%[10 µM]	.	30.7%
CC(=O)Nc1cccc(C(=O)N2CCN(Cc3ccccc3)CC2)c1	.	-7.6%	7.0%	24.2%[38.3 µM]	-27.8%[46.1 µM]
O=C(NC1CCCC1)c1cc(COc2ccc3ncccc3c2)on1	-9.8%[57.5 µM]	-5.2%[9.22 µM]	?	.	-9.5%
SMILES	ERK EGF block	HTT aggregate	HTT ATP protect	IMPase Li inh	NPSR antag
CCCNC(=O)c1nnsc1S(=O)(=O)c1ccc(Cl)cc1	-4.5%	?	-143.7%	25.7%	?
CCN(CC)CCN1C(=O)C(O)=C(C(=O)c2cc3ccccc3o2)C1c1cccnc1 (centres undefined)	.	0.0%	-14.2%	10µM*	?
COc1cc(C(=O)Oc2cccc(Nc3ncnc4ccccc34)c2)cc(OC)c1OC	.	-16.4%	-42.1%	27.6%[38.3 µM]	?
CCOc1cc(/C=C2/C(=O)ON=C2C)ccc1OCc1ccccc1F	.	12.3%	-18.6%	26.4%[38.3 µM]	15.8µM*
O=C(CCl)Nc1cc(SCC(O)CO)cc([N+](=O)[O-])c1 (centres undefined)	7.0%	2.82µM*	-78.1%[10 µM]	-8.4%	6.3%
COC(=O)CNC(c1ccccc1)c1cc(Br)ccc1NC(C)=O (centres undefined)	-0.7%	-2.6%[9.22 µM]	3.16µM*	15.8%	-18.2%
CCOc1cc(/C=C2/C(=O)ON=C2C)ccc1OCc1ccccc1	?	16.3%[9.22 µM]	14.4%[10 µM]	23.8%	26.8%
CCCCCCCC/C=C\CCCCCCCC(=O)NCCCC(=O)O	1.6%	.	-2.0%	2.2%	.
CCCCC/C=C\C/C=C\C/C=C\C=C\[C@@H](O)CCCC(=O)O	-11.2%	.	-35.0%	-3.9%	.
CC(C)N(CC(=O)Nc1ccc(Cl)cc1C(F)(F)F)C(=O)CCl	-6.1%	14.1µM*	-6.7%	5.1%	-6.6%
Cc1c(C(=O)N2CCCC(C)C2)sc2ncnc(N3CCCCC3C)c12 (centres undefined)	-4.9%	-7.4%	-17.4%	-8.8%	-43.2%
N#CCCCS(=O)(=O)c1nnnn1-c1ccc(F)cc1Br	-17.0%	.	7.08µM*	8.2%	.
O=[N+]([O-])c1ccc(CSc2ncnc3c2ncn3[C@@H]2O[C@@H](CO)[C@@H](O)[C@H]2O)cc1	.	.	-12.4%[1.9 µM]	.	.
C=C(C)C(=O)OC1(C(F)(F)F)Oc2cc(C)ccc2NC1=O (centres undefined)	.	?	37.4%	-6.1%[38.3 µM]	10µM*
NC(=O)C1CCN(CCC(=O)Nc2ccc(Br)cc2)CC1	?	.	0.112µM*	10.9%[38.3 µM]	-28.6%[46.1 µM]
CCOCCCNc1ncnc2c1[nH]c1ccccc12	.	10µM*	-8.5%	-1.1%[38.3 µM]	-6.1%[46.1 µM]
COc1ccc(-c2nc3cnc(Oc4ccccc4)nc3n(C3CC3)c2=O)cc1	7.9%	.	-38.8%	?	.
COc1ccccc1-c1ccc(SCc2cccc(C)c2)nn1	4.9%	22.4µM*	?	8.6%	-44.1%
COc1cc(NC(=O)Cn2c(C)cc3ccccc3c2=O)cc(OC)c1OC	.	17.5%	6.6%	25.1µM*	?
Oc1ccc(O)cc1	3.3%	-12.6%	31.6µM*!	-7.5%	-7.6%[46.1 µM]
O=C(Nc1ccc(O)c2c(=O)cc(-c3ccccc3Cl)oc12)c1ccc(Br)cc1	.	.	?	-1.1%	.
Cn1cc(C=C2C(=O)OC3(CCCCC3)OC2=O)c2ccccc21	5.9%[57.5 µM]	-8.0%[9.22 µM]	8.6%[10 µM]	.	-14.9%
O=C(Cc1ccccc1)Nc1scc(-c2ccccc2)c1C(=O)N1CCOCC1	.	15.2%	13.0%	19.0%[38.3 µM]	-23.7%[46.1 µM]
